The values that follow come from PubChem BioAssay (NCATS).

Assay [1] concerns the target Thyrotropin receptor (Homo sapiens) (UniProt P16473). As to the kind of experiment: qHTS Assay for Antagonists of the Thyroid Stimulating Hormone Receptor (AID 488980). Note: series mostly up to about 58 µM; 0% is about no effect. In short, it runs like this: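 Readout is cAMP by HTRF competition between cellular cAMP and cAMP-d2 for a cryptate-labelled antibody. Antagonism was assessed in TSHR-transfected HEK293 cells stimulated with 4 nM TSH (EC80, final) in the presence of RO 20-1724.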

Assay [2] deals with D(1A) dopamine receptor (Homo sapiens) (UniProt P21728). Kind of assay: HTS Assay for Allosteric Agonists of the Human D1 Dopamine Receptor: Primary Screen for Antagonists (AID 488983).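 Note: calcium flux response to an EC80 dopamine challenge measured with no-wash dye; % is set by controls: 0 for no effect and ±100 for the full control effect; nearly all actives have a fitted effect of over 65% in size.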 In short, it runs like this:
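Screening of inducible HEK293 T-REx D1 cells: compound first, EC80 dopamine 180 s later, each phase read kinetically for calcium over 180 s.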

Assay [3] is described as follows: Validation screen for small molecules that induce genotoxicity in human embryonic kidney (HEK293T) cells expressing luciferase-tagged ELG1 (AID 493106). Note: 0% is about no effect. The method, boiled down:
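Reporter-gene quantitative HTS in HEK293T cells carrying luciferase-tagged ELG1, whose level climbs under genotoxic stress. Compound exposure lasts 16 hr at 37 °C before luciferase detection.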

The target in assay [4] is ATPase family AAA domain-containing protein 5 (Homo sapiens) (UniProt Q96QE3). Kind of assay: Validation screen for small molecules that inhibit ELG1-dependent DNA repair in human embryonic kidney (HEK293T) cells expressing luciferase-tagged ELG1 (AID 493107).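 Note: cells co-treated with the DNA-damaging agent 5-fluorouridine alongside compound; series mostly up to about 46 µM; % is set by controls: 0 for no effect and ±100 for the full control effect; inhibitors lower the ELG1-luciferase luminescence signal; nearly all actives have a fitted effect of over 70% in size.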 In short, it runs like this:
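Quantitative HTS in HEK293T cells carrying luciferase-tagged ELG1, stimulated with 5-fluorouridine alongside compound for 16 hr. Loss of luciferase signal marks inhibition of ELG1 response.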

Assay [5] concerns the target Thyrotropin-releasing hormone receptor (Homo sapiens) (UniProt P34981). As to the kind of experiment: qHTS for Small Molecule Agonists and Allosteric Enhancers of Human TRH Receptor: Validation Screen for Agonists (AID 493127;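 active = calcium activation more than 3 SD above the typical response in the agonist read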;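 note: intracellular calcium rise by fluo-8 fluorescence before TRH EC20 addition; 0% is about no effect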). The following applies: TRH receptor agonist cell assay; at 2 µM; stronger effect = higher value. In short, it runs like this:
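Gq-coupled calcium mobilization in TRHR cells after compound addition, monitored kinetically with fluo-8 dye on an FDSS reader.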
In general terms: In qHTS, concentration-response curves come from the screen itself.

A short description of assay [6]: Nrf2 qHTS screen for inhibitors: Validation (AID 493153; active = well fitted inhibition curve with a large enough effect in the main read-out, with a control signal flat, not every such curve was filed as active). The following applies: Potency: luciferase luminescence; viability change: measured here: cytotoxicity max response. In short, it runs like this: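 Dose-response validation uses reporter A549 cells with firefly luciferase under an antioxidant response element. Compounds stay on cells 18-24 h at 37°C, and luminescence indicates Nrf2-driven transcription.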

Assay [7] in a line: qHTS for Inhibitors of Cell Surface uPA Generation: Validation Assay (AID 493164).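 Note: RAW 264.7 macrophage cells exposed to compound for 18 h; 0% is about no effect.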 In short, it runs like this:
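RAW 264.7, 4000 cells/well, o/n plating; cpd 7-pt 1:5 dilution 2.45 nM–38.3 uM final; 18 h, 37 C/5% CO2; ATP-Lite, 5 s luminescence exposure.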

Assay [8] has as its target Galactokinase (Homo sapiens) (UniProt P51570). As to the kind of experiment: qHTS Validation Assay for Inhibitors of Human Galactokinase (GALK) (AID 493189). Note: 0% is about no effect. In short, it runs like this:
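5 nM GALK / 100 uM galactose / 35 uM ATP, 20 mM HEPES pH8.0, 5 mM MgCl2, 60 mM NaCl, 1 mM DTT, 0.01% BSA (final). RT 1 h; Kinase-Glo Plus luminescence.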

Assay [9] can be described thus: Validation screen for small molecules that induce DNA re-replication in SW480 colon adenocarcinoma cells (AID 504364). Note: 0% is about no effect. The method, boiled down: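 Cells are treated 48 hr with test compound, stained 40 min with Hoechst at 37 C, and scanned for nuclear fluorescence; compounds inducing re-replication increase nuclei with elevated intensity.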
Assay [10] concerns the target phosphoglycerate mutase (Leishmania major) (UniProt Q4Q090). As to the kind of experiment: qHTS Validation Assay to Find Inhibitors of Phosphoglycerate Mutase (AID 504548).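 Note: end-point luminescence from Kinase-GloPlus after the PGAM reaction; series mostly up to about 58 µM; % is set by controls: 0 for no effect and ±100 for the full control effect.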 The following applies: Potency: inhibition qHTS. The method, boiled down:
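L. major PGAM (1.25nM final) was added to substrate buffer and pinned compound, incubated 45 minutes at room temperature, then Kinase-GloPlus added; luminescence read after 10 minutes. Buffer: 100 mM TEA pH 7.6, 5 mM MgCl2, 0.01% Tween-20.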

Assay [11] in a line: qHTS for Inhibitors of ATXN expression: Validation of Cytotoxic Assay (AID 588349).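 Note: cells exposed to compound for 72 hr; % is set by controls: 0 for no effect and ±100 for the full control effect.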 The method, boiled down: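 HEK293, compound dose series, 72 hr / 37 degrees C; viability via CellTiter Glo (intracellular ATP).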
Assay [12] can be described thus: qHTS for Inhibitors of ATXN expression: Validation (AID 588378). Note: series mostly up to about 57 µM; % is set by controls: 0 for no effect and ±100 for the full control effect; nearly all actives have a fitted effect of over 75% in size. The method, boiled down:
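Compounds were pinned onto attached HEK293 cells carrying an ATXN2-firefly luciferase construct and incubated 24 hrs at 37 degrees C. Each well then received a fluorescent viability reagent followed by luciferase substrate for end-point luminescence.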

The target of assay [13] is DNA dC->dU-editing enzyme APOBEC-3G (Homo sapiens) (UniProt Q9HC16). Kind of assay: qHTS for inhibitors of Vif-A3G interactions: Validation (AID 588379). Note: 0% is about no effect. In short, it runs like this: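 HeLa cells stably expressing Vif and A3G-eYFP, 700 cells/well, incubated overnight at 37 deg C, then exposed to compound overnight at 37 deg C. Inhibition of Vif-mediated degradation read as increased yellow fluorescence (Ex 488/Em 500-530) by laser-scanning cytometry.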

Assay [14] deals with ATP-dependent 6-phosphofructokinase (Trypanosoma brucei brucei) (UniProt O15648). As to the kind of experiment: qHTS Assay to Find Inhibitors of T. brucei phosphofructokinase: hit validation (AID 492961).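 Note: luminescence reports ADP formed as PFK phosphorylates fructose-6-phosphate with ATP; series mostly up to about 51 µM; % is set by controls: 0 for no effect and ±100 for the full control effect.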 The method, boiled down: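 Reaction: 0.1 M triethanolamine pH 8.0, 5 mM MgCl2, F6P 0.5 mM, ATP 0.1 mM, PFK 1.25 nM, 45 min RT. Read-out: ADP-Glo luminescence. Analysis: concentration-response fits, classed by r2 and efficacy.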

In assay [15] the target is Ubiquitin carboxyl-terminal hydrolase 1 (Homo sapiens) (UniProt O94782). Kind of assay: Inhibitors of USP1/UAF1: Pilot qHTS (AID 504865).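 Note: rhodamine fluorescence freed from ubiquitin-rhodamine substrate followed over time; top concentration of the series differs between compounds; % is set by controls: 0 for no effect and ±100 for the full control effect; nearly all actives have a fitted effect of over 35% in size.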 The method, boiled down: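 In 50mM HEPES pH 7.8 containing 0.5mM EDTA, 1mM TCEP, 0.1 mg/ml BSA and 0.01% Tween-20, 1nM USP1/UAF1 is exposed to compound for 15 min, then Ub-Rho (150nM final) is added and fluorescence is read over time.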

Assay [16] deals with D(1A) dopamine receptor (Homo sapiens) (UniProt P21728). As to the kind of experiment: HTS Assay for Allosteric Agonists of the Human D1 Dopamine Receptor: Primary Screen for Potentiators (AID 488982). Note: 0% is about no effect. The method, boiled down: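 Tetracycline-induced HEK293 T-REx cells force-coupled to calcium signalling were incubated overnight at 30 C and dye-loaded at room temperature. Calcium flux over 180 s after compound addition flagged agonists; a further 180 s read after EC20 dopamine flagged potentiators.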

Assay [17] concerns the target Peptidyl-prolyl cis-trans isomerase NIMA-interacting 1 (Homo sapiens) (UniProt Q13526). As to the kind of experiment: qHTS Validation Assay to Find Inhibitors of Pin1 (AID 504536; active = well fitted inhibition curve with a large enough effect in the polarisation, with a control signal flat, not every such curve was filed as active; the % refers to the polarisation;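 note: 0% = full Pin1 enzyme wells and -100% = no-enzyme wells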). In short, it runs like this:
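Fluorescence polarization competition: compounds (titration) displace HiFluor-488-labeled Pin1-1b peptide from Pin1 (0.3 uM final) in pH 7.5 HEPES buffer with DTT, 10 min at room temperature; %Activity normalized to no-enzyme wells, curves fitted.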

For assay [18], the target named is Phosphoglycerate kinase, glycosomal (Trypanosoma brucei brucei) (UniProt P07378). Kind of assay: qHTS Validation Assay to Find Inhibitors of Phosphoglycerate Kinase (AID 504547).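 Note: control wells lack PGK and mark full inhibition.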 In short, it runs like this: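 Substrate/PGK mix plus compound; reaction started with GAPDH (100nM final) to form 1,3-BPG; 60 min RT; Kinase-Glo Plus 10 min; luminescence. TEA 100mM pH 7.6, MgCl2 5mM, Tween-20 0.01%.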

Records with an inconclusive call do not appear. The source made the active and inactive calls. Unless noted, calls come from the whole dose curve; as a rule, active = well fitted curve in the direction sought with a large enough effect; inconclusive = small, poorly fitted or top-dose-only effect, or another doubt; inactive = no such curve, though single readings can be large; an effect the other way counts as inactive or inconclusive.

Chain of Ubiquitin carboxyl-terminal hydrolase 1 (Homo sapiens) (O94782 whole entry, looked up): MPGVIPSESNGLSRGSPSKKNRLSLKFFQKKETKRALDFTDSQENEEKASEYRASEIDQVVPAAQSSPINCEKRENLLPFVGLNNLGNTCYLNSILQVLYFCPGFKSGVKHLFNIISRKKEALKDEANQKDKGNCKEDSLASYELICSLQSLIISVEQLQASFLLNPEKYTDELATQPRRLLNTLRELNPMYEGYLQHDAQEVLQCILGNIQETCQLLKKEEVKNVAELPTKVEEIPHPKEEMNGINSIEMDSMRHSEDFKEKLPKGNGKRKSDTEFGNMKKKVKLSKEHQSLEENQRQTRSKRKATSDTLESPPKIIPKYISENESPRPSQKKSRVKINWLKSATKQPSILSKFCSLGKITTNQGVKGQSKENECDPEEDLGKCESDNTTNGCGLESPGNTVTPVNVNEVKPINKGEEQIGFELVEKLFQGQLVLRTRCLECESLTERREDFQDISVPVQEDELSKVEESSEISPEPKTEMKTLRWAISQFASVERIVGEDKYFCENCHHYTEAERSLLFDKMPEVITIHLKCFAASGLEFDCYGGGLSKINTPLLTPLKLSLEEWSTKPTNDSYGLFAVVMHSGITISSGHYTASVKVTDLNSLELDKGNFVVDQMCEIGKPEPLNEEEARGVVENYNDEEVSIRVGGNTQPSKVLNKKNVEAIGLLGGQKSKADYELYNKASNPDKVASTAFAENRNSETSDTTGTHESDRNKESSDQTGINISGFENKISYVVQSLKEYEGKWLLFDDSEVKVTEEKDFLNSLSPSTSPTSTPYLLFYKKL
Chain of D(1A) dopamine receptor (Homo sapiens) (P21728 whole entry, looked up): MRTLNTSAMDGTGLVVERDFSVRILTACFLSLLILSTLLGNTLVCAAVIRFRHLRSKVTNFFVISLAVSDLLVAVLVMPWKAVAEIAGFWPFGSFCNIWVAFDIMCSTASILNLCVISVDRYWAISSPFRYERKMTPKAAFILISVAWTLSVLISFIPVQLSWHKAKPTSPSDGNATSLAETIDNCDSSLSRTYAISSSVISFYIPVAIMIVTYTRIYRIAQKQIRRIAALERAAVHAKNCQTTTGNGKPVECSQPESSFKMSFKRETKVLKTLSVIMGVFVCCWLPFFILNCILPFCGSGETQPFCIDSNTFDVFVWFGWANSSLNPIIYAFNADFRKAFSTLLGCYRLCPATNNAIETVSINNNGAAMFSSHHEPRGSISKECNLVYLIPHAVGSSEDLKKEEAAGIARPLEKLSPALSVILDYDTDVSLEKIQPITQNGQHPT
Chain of ATP-dependent 6-phosphofructokinase (Trypanosoma brucei brucei) (O15648 whole entry, looked up): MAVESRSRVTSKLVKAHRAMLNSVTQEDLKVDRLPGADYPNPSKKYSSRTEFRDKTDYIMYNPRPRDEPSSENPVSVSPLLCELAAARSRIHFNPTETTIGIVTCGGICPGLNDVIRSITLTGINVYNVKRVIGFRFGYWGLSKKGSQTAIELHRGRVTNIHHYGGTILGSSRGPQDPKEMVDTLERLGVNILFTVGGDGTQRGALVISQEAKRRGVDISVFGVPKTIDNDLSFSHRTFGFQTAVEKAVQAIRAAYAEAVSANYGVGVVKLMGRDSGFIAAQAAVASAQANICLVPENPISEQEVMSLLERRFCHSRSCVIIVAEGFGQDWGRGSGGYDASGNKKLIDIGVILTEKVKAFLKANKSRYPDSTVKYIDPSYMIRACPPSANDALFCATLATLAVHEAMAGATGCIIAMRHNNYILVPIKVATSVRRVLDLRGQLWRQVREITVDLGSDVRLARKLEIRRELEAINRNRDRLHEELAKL
Chain of ATPase family AAA domain-containing protein 5 (Homo sapiens) (Q96QE3 whole entry, looked up, the tested form may be a part): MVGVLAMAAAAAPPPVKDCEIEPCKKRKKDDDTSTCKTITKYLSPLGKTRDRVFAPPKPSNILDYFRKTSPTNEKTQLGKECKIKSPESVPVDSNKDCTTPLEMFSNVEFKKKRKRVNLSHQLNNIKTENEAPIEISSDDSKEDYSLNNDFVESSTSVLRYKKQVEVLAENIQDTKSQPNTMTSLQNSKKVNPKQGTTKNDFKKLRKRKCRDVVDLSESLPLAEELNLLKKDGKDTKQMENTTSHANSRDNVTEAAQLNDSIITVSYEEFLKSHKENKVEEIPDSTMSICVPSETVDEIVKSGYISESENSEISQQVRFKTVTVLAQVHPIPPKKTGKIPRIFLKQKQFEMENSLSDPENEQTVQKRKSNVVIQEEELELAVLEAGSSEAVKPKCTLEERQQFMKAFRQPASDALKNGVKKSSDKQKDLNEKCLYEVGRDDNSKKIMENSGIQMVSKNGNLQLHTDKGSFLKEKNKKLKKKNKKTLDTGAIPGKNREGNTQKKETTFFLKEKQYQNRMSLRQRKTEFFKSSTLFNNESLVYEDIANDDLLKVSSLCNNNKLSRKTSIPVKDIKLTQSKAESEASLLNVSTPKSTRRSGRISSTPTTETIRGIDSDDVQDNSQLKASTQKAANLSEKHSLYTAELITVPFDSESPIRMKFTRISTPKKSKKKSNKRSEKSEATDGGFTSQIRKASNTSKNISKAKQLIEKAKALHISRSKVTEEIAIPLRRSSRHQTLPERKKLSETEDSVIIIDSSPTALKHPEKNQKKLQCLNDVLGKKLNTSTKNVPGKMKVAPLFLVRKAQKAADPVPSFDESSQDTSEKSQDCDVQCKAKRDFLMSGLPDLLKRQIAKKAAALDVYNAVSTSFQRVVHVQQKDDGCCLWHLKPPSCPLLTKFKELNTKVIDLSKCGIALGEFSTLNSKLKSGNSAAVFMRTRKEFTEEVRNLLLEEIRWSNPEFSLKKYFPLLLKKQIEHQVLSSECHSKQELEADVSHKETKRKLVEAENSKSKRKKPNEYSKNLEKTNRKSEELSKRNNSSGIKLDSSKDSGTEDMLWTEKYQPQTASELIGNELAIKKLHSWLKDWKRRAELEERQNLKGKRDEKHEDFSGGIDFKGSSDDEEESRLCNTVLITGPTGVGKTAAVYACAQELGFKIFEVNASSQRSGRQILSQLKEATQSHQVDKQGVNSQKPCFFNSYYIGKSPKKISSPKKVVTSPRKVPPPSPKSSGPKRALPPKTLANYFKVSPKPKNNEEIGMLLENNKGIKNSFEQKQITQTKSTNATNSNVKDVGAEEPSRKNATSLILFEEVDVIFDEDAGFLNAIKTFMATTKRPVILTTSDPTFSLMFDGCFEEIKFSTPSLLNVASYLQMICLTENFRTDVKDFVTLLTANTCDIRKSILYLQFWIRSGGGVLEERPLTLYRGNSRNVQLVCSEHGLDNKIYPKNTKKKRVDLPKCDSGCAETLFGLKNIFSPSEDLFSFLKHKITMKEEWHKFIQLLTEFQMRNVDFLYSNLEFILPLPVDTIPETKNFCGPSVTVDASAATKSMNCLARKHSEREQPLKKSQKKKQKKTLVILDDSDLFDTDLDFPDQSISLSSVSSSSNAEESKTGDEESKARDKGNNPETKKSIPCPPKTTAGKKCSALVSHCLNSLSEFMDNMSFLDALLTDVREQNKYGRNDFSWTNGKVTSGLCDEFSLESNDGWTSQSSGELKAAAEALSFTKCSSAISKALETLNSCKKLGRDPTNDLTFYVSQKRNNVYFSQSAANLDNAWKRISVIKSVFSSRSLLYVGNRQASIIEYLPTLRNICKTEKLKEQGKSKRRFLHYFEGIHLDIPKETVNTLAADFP
Chain of Phosphoglycerate kinase, glycosomal (Trypanosoma brucei brucei) (P07378 whole entry, looked up): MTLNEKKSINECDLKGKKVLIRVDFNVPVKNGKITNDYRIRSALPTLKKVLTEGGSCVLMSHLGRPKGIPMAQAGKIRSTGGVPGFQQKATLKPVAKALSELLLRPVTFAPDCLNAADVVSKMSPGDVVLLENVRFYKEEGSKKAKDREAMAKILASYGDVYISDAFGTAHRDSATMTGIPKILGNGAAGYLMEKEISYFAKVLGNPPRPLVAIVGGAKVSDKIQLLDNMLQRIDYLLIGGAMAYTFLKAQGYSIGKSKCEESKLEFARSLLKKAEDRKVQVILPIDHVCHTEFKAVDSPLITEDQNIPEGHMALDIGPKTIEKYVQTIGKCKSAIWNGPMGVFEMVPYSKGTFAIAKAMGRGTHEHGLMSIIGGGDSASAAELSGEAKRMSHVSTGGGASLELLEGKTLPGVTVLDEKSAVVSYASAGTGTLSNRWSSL
Chain of phosphoglycerate mutase (Leishmania major) (Q4Q090 1-553): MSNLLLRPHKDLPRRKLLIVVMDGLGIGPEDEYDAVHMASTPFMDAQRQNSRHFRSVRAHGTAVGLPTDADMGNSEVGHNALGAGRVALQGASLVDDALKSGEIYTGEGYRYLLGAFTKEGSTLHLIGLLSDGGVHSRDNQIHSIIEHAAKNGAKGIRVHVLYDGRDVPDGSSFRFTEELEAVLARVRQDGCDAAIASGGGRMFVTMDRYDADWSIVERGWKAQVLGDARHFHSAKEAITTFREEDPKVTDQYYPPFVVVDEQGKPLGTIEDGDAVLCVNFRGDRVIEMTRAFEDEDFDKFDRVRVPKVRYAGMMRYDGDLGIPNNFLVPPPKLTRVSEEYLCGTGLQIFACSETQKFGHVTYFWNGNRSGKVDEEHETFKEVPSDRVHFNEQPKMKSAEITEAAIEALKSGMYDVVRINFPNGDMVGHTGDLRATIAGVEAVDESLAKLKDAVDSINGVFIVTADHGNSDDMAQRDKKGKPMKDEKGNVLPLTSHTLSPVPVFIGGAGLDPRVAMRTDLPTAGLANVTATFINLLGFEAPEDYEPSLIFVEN
Chain of Peptidyl-prolyl cis-trans isomerase NIMA-interacting 1 (Homo sapiens) (Q13526 whole entry, looked up): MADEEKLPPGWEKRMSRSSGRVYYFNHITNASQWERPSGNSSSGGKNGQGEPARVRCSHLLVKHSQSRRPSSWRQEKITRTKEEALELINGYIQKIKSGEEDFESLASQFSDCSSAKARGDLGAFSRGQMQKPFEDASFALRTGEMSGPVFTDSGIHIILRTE

On to `O=c1c(O)c(-c2ccc(O)cc2O)oc2cc(O)cc(O)c12`, for which the result in assay [1], in assay [4], in [7], in assay [8], in [11] and in [13] was inactive. Moreover, the Potency result in [2], in assay [3], in assay [6], in assay [9], in assay [10] and in assay [12] was “inactive” in each case. The activation in assay [5] is 0.938% (inactive). The viability change in assay [6] was -13.4%.
On to `Cc1ncc([N+](=O)[O-])n1CC(C)O` (centres undefined), for which, in assay [14], the result was inactive. Besides, the Potency result in assay [15] was “inactive”.
For the compound `Cc1c(C(=O)NN2CCCCC2)nn(-c2ccc(Cl)cc2Cl)c1-c1ccc(Cl)cc1`, the call in [14] was inactive.
The same measure, in the same setting: the entry for `Cc1cccc(C)c1OCC(=O)N[C@@H](Cc1ccccc1)[C@@H](O)C[C@H](Cc1ccccc1)NC(=O)[C@H](C(C)C)N1CCCNC1=O` is “inactive”.
In the case of `Cn1c(NCCN(CCO)CCCc2ccc([N+](=O)[O-])cc2)cc(=O)n(C)c1=O`, the compound was classed as inactive in assay [14].
On to `Nc1nc(N)c(N=O)c(OCC2CCCCC2)n1`, for which the Potency result in assay [16], in [2], in assay [6], in [18], in [10] and in assay [15] was “inactive” in each case. In addition, the Potency result in [12] was “inactive”. Besides, the compound was called inactive in assay [4], in [7] and in assay [17]. Besides, in [6], the viability change was -2.98%.
Turning to `COC1=C(OC)C(=O)C(CCCCCCCCCCO)=C(C)C1=O`, the outcome in [14] was inactive.
As to `COc1cc2c(cc1OC)C1CC(=O)C(CC(C)C)CN1CC2` (centres undefined), the Potency entry in assay [16], in assay [2], in [6], in [18], in [10] and in assay [15] was “inactive” each time. The Potency result in assay [12] was “inactive”. In addition, the viability change in assay [6] is -5.87%. Besides, the outcome in assay [7], in assay [17] and in assay [11] was inactive.
Consider `Nc1ccn([C@@H]2O[C@H](CO)[C@@H](O)C2O)c(=O)n1` (some centres undefined), for which the Potency result in [16], in assay [2], in assay [3], in assay [18], in [10] and in assay [15] was “inactive” in each case. Further, the outcome in assay [4], in [7], in assay [17] and in [11] was inactive.
As to `Clc1ccc(C(Cn2ccnc2)OCc2ccsc2Cl)c(Cl)c1` (centres undefined), the compound was called inactive in assay [14].
`CCCCCCCCCCCCCCCCCCCCCCO`: the result in [14] was inactive. In assay [15], the Potency entry is “inactive”.
As for `COc1ccc(C2(C#N)CCC(C(=O)O)CC2)cc1OC1CCCC1` (centres undefined), the compound was called inactive in assay [14].
On the same count and under the same terms, the entry for `O=P(O)(O)C(O)(Cn1ccnc1)P(=O)(O)O` is “inactive”.
Consider `O=C(NC(Cc1cc(=O)[nH]c2ccccc12)C(=O)O)c1ccc(Cl)cc1` (centres undefined), for which the result in assay [14] was inactive. Further, in assay [15], the Potency entry is “inactive”.
Consider `C[C@H](Cn1cnc2c(N)ncnc21)OCP(=O)(O)O`, for which the outcome in assay [14] was inactive. Also, in [15], the Potency entry was “inactive”.
Consider `CCCCC(CC)COC(=O)C(C#N)=C(c1ccccc1)c1ccccc1` (centres undefined), for which the outcome in [14] was inactive.
Turning to `CC(=O)N1CCN(c2ccc(OC[C@H]3CO[C@](Cn4ccnc4)(c4ccc(Cl)cc4Cl)O3)cc2)CC1`, the call in assay [1], in assay [7], in assay [8], in [17] and in [13] was inactive. In addition, the Potency result in assay [16], in assay [9], in assay [18] and in assay [10] was “inactive” each time.
On to `CCC(C)(Oc1ccc(C2(c3ccc(OC(C)(CC)C(=O)O)cc3)CCCCC2)cc1)C(=O)O` (centres undefined), for which the result in [14] was inactive.
On the same count and under the same terms, the entry for `O=C(O)c1cn(-c2ccc(F)cc2)c2cc(N3CCNCC3)c(F)cc2c1=O` is “inactive”; for `CNC[C@@H](O)[C@@H](O)[C@H](O)[C@H](O)CO` it is “inactive”.
Take `C[C@]12CCC(=O)C=C1CC[C@@H]1[C@H]2[C@@H](O)C[C@@]2(C)[C@H]1CC[C@]2(O)C(=O)CO`: the outcome in assay [14] was inactive. The Potency result in [15] was “inactive”.
With `CC(C)[C@H](N)C(=O)OCCOCn1cnc2c(=O)[nH]c(N)nc21`, in assay [14], the compound was called inactive.
Same read-out and setting: the entry for `CCC[C@@H]1C[C@@H](C(=O)N[C@@H]([C@H]2O[C@H](SC)[C@H](O)[C@@H](O)[C@H]2O)[C@@H](C)O)N(C)C1` is “inactive”; for `CN(C)C(=O)COC(=O)Cc1ccc(OC(=O)c2ccc(N=C(N)N)cc2)cc1` it is “inactive”.
